The results in this text go back to PubChem BioAssay AID504329 (Southern Research Specialized Biocontainment Screening …, 2011).

The whole screen tested about 340,000 compounds, of which about 1,000 (0.29%) were called active. Not all results are given here. Results with a measured potency or affinity are listed apart. Unmarked numbers belong to inactive results. Cut-off read from the data, not from the text of the source: inconclusive = inhibition above about 27% without an active follow-up result; inactive = below that.

The assay in a line: NS1A inhibition, H1N1 influenza, cell based functional assay (AID 504329). The note with it: percent inhibition, at 12.5 µM, hits give high values.
In general, inhibition refers to the relative decrease from the control value, in per cent. On to `COc1ccc(NC(=O)COC(=O)c2ccc3ccccc3n2)cc1`, for which the inhibition is -0.01%.
The result for `CCN(CC)c1ccc(NC(=O)COC(=O)c2ccc3ccccc3n2)cc1` reads 17.3%; that for `O=C(Nc1ccn(CCCNCc2ccccc2)c(=O)n1)OCc1ccccc1`, -1.35%.
As for `COc1cc(CN2CC=C(c3ccc(F)cc3)CC2)cc(OC)c1`, the inhibition was -3.66%.
Next, `CCN(CC)c1ccc(CN2CC=C(c3ccc(F)cc3)CC2)cc1`: 23.1%; `N[C@@H](Cc1ccc(O)cc1)c1nnc([C@H](CO)NC(=O)C2CCNCC2)o1`: -21.5%; `COc1ccccc1C=NNC(=O)c1ccccc1OCCOc1ccccc1`: -1.44%.
Next, `COc1ccc(CCc2nnc(N)s2)cc1OC`: -1.61%; `CCOC(=O)c1cc(-c2ccc(Cl)s2)[nH]n1`: 0.06%; `Cn1cccc1/C=C1\C(=O)NC(=O)N(Cc2ccco2)C1=O`: 3.7%.
The result for `NC(=O)C1CCN(/C=C2\C(=O)NC(=O)N(Cc3ccco3)C2=O)CC1` reads -5.38%; that for `CCN(CC)c1ccc(/C=C2/C(=O)NC(=O)N(Cc3ccco3)C2=O)cc1`, 7.25%.
In the case of `O=C1NC(=O)N(Cc2ccco2)C(=O)/C1=C/C=C/c1ccco1`, the inhibition was -3.06%.
Consider `COC(=O)c1ccc(NC(=O)CNS(=O)(=O)c2cccs2)cc1`, for which the inhibition was 1.39%.
Regarding `COc1ccc(C(=O)N/N=C(\C)CC(=O)Nc2ccccn2)cc1OC`, the inhibition is 1.35%.
The result for `COc1cc(C(=O)N/N=C(\c2ccccc2)c2ccccn2)cc(OC)c1OC` reads 8.37%.
Next, `COc1cc(NC(=O)c2ccccn2)cc(OC)c1OC`: -8.83%; `COc1ccc(C(=O)N/N=C/c2ccccn2)cc1OC`: 0.68%.
The result for `COc1ccc(NC(=S)N2CCN(Cc3ccccc3)CC2)c(OC)c1` reads -3.28%.
As for `Fc1cccc(-c2oncc2-c2nnnn2-c2ccc(Cl)cc2)c1`, the inhibition was 12.9%.
Next, `CCOC(=O)c1ccc(NC(=O)CCNS(=O)(=O)c2cc(Br)cnc2N)cc1`: 1.26%.
The result for `CN1CCN(C2=C(Cl)C(=O)c3ccccc3C2=O)CC1` reads -8.61%; that for `O=C1C(Cl)=C(N2CCC(C(=O)O)CC2)C(=O)c2ccccc21`, 0.19%.
Next, `C[C@H](CO)N1C[C@H](C)[C@H](CN(C)Cc2ccccc2)Oc2c(NC(=O)Nc3ccc(F)cc3)cccc2C1=O`: -3.95%.
`Cc1ccc(C(=O)OCC(=O)c2ccc(Cl)s2)s1`: the inhibition is 1.17%.
Next, `CC1(C)CC(NC(=O)C23CCC(C)(C2Br)C3(C)C)CC(C)(C)N1` (stereo unspecified): -5.71%.
